From PubChem BioAssay
This is a sample that favours compounds with a hit; in the whole collection about 5.5% have one here.
Mito fusion yeast: qHTS Assay for Small Molecule Inhibitors of Mitochondrial Division or Activators of Mitochondrial Fusion | AID 485298, 2010 | 320,000 compounds, 0.23% hits | S. cerevisiae fusion-defective mutant growth rescue, CellTiterGlo 48 h | Potency, µM (titrated, usually from 46.1 µM), without a hit: at the top dose growth rescue (activation), usual class: activators; note: % of control where 0% means no effect; nearly all actives have a fitted effect of over 45% in size
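Temperature-sensitive fusion-defective S. cerevisiae (e.g. fzo1-1, mgm1-5) were grown with compound in YPEG medium (3% ethanol, 3% glycerol) for 48 hours at 37C. Growth rescue was measured as viability by CellTiterGlo luminescence after 10 minutes at ambient.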
uPA surface inh: qHTS for Inhibitors of Cell Surface uPA Generation. cell surface uPA generation assay, qHTS. Potency, µM (highest dose often 38.3 µM), inactives show top-dose activity change, negative = inhibition, most hits filed as inhibitors. 330,000 compounds, 0.31% hits. AID 540303, 2011; active = well fitted inhibition curve with a large enough effect; inconclusive = small, poorly fitted or top-dose-only effect; inactive = no such curve, though single readings can be large or run the other way; tested in mouse RAW 264.7 cells; note: % is set by controls: 0 for no effect and ±100 for the full control effect; nearly all actives have a fitted effect of over 55% in size
VP16 counter: VP16 counterscreen qHTS for inhibitors of ROR gamma transcriptional activity; Drosophila S2 Gal4-VP16 UAS-luciferase, luminescence, 20 h; Potency, µM (titrated, usually from 53.6 µM), for the others: at the highest dose activity, negative = inhibition, most hits filed as inhibitors; 310,000 compounds, 3.5% hits; AID 2546, 2010;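 note: Gal4-VP16 expression switched on by copper sulfate through the metallothionein promoter; % is set by controls: 0 for no effect and ±100 for the full control effect; nearly all actives have a fitted effect of over 50% in size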
BCR signal inh: qHTS Assay to Find Inhibitors of Chronic Active B-Cell Receptor Signaling; ABC-DLBCL IkBa-CBG/CBR reporter, luminescence ratio, 4 h; Potency, µM (titrated, usually from 46.1 µM), for inactives: at the highest dose activity change, negative = inhibition, actives largely listed as inhibitors; 340,000 compounds, 0.05% hits; active = well fitted inhibition curve with a large enough effect in the signal ratio, with a control signal flat, not every such curve was filed as active; inconclusive = small, poorly fitted or top-dose-only effect, or effect the other way, or a change in a side signal; the % refers to the signal ratio;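 note: plate controls were basal doxycycline-induced cells for no effect and cells given 10 µM MG132 for full effect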
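TMD8 ABC-DLBCL cells carrying doxycycline-inducible green luciferase fused to IkappaBalpha plus unfused red luciferase were exposed to compounds (up to 46 uM) for 4 hrs at 37C. Activity came from the overlap-corrected green/red luminescence ratio.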
a7 integrin act: qHTS for Activators of Integrin-Mediated Alleviation for Muscular Dystrophy. Potency, µM (doses to about 38.3 µM), inactives show top-dose activation, hits mostly activators. 350,000 compounds, 0.064% hits. alpha7betagal myoblasts, beta-gal FDG fluorescence, 48 h;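 note: 100% = response of the positive control SU9516; nearly all actives have a fitted effect of over 60% in size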
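alpha7betagal+/- myoblasts (passage 13, 250/well) treated 48 h at 37C with compounds at 1:260 dilution of DMSO stock. Lysed, then beta-galactosidase activity read as FDG fluorescence (ex 480/em 540) after 30 min, with pre-read for autofluorescence.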
RORgamma inh: qHTS for inhibitors of ROR gamma transcriptional activity; Potency, µM (top dose mostly 53.6 µM), without a hit: at the highest dose activity change, negative = inhibition, most hits filed as inhibitors; 310,000 compounds, 5.4% hits; Nuclear receptor ROR-gamma (Mus musculus), P51450; Drosophila S2 Gal4-RORgamma UAS-luciferase reporter, 20 h; note: % is set by controls: 0 for no effect and ±100 for the full control effect; nearly all actives have a fitted effect of over 60% in size
Target sequence (P51450 whole entry, looked up, the tested form may be a part): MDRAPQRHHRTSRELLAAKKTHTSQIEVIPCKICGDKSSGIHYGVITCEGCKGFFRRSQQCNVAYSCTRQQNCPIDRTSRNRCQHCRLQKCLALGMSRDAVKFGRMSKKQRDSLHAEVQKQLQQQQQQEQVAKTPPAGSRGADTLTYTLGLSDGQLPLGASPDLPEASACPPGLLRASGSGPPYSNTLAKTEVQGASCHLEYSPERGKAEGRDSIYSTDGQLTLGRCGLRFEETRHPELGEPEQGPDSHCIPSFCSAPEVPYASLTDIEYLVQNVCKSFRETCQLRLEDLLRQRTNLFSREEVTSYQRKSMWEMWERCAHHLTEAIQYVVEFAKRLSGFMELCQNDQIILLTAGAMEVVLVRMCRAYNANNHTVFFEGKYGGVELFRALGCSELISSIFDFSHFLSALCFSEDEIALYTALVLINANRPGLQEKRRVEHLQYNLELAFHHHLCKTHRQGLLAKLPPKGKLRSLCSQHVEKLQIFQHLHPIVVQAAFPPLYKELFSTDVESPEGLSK
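A Gal4/UAS one-hybrid system in insect cells: metallothionein-promoter Gal4–ROR gamma fusion plus Photinus luciferase reporter. Copper sulfate 700 uM final, 20 hr ambient incubation, luminescent detection after 10 min with reagent.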
Starred values were filed as active, the others as inactive; ? = inconclusive; nt = no result given; [ ] = remark or other dose. Unless noted, calls come from the whole dose curve; as a rule, active = well fitted curve in the direction sought with a large enough effect; inconclusive = small, poorly fitted or top-dose-only effect, or another doubt; inactive = no such curve, though single readings can be large; an effect the other way counts as inactive or inconclusive. Potency is the fitted concentration of half-maximal effect.

SMILES | Mito fusion yeast | uPA surface inh | VP16 counter | BCR signal inh | a7 integrin act | RORgamma inh
COC(=O)[C@@H]1C[C@H]1[C@@H](NC(=O)c1cnccn1)c1ccccc1 | nt | nt | 1% | nt | nt | -2%
COC(=O)C1=C(C)N(C)C(C)=C(C(=O)OC)C1c1ccc(Cl)cc1 | 3% | -1% | 14% | -18% | 17% | -25%
CSc1nc2sc3c(c2c(=S)[nH]1)CC(C)(C)OC3 | -5% | 1% | 11µM* | ? | -42% | 3.2µM*
CC1CCN(C(=O)c2[nH]cnc2C(=O)NC2CCN(C(=O)OC(C)(C)C)CC2)CC1 | -3% | 19% | nt | -11% | 26% | nt
CCC(C)c1ccc(NC(=O)c2ccco2)cc1 (stereo unspecified) | -1% | ? | 7.9µM* | ? | 3% | 20µM*
Cc1cccc(C)c1NC(=S)NC1CCCCC1 | 4% | -1% | 4.5µM* | 9% | -27% | 6.3µM*
O=C(N/N=C/C=C\c1ccccc1[N+](=O)[O-])c1cccs1 | -1% | -19% | ? | ? | -32% | 14µM*
COc1ccc(C)cc1NC(=O)CCCN1C(=S)NC(C)(C)CC1C (stereo unspecified) | -6% | 3% | 4.5µM* | -11% | -12% | 1µM*
O=C(CCl)c1cc2c3c(c1)CC(=O)N3CCC2 | 12% | -7% | 3.5µM* | -5% | -58% | 2µM*
COc1ccc2cc(/C=C/C(=O)c3ccco3)c(Cl)nc2c1 | -2% | nt | ? | -1% | nt | ?
CS(=O)(=O)Nc1ccc(-c2n[nH]c(=S)n2-c2ccccc2)cc1 | -1% | 6% | 9% | 2% | 12% | ?
CC1=CCCC(C)(C)C1/C=C/C(C)=N/NC(=O)c1ccncc1 (stereo unspecified) | 3% | -1% | ? | ? | 7% | 2.8µM*
CCC1C(=NO)C(CC)C(c2ccccc2)NC1c1ccccc1 (stereo unspecified) | -17% | 4% | ? | 18% | -58% | ?
S=c1[nH]nc(COc2ccccc2)n1/N=C/c1ccc(Br)s1 | 7% | -1% | ? | 0% | 29% | 2.5µM*
OC1OC[C@@H](O)[C@@H](O)[C@@H]1O (stereo partly specified) | nt | nt | 1% | nt | nt | 22%
COc1cc(CC(=O)Nc2nccs2)cc(OC)c1OC | -4% | 3% | -8% | -2% | -3% | -13%
CS(=O)(=O)N1CCC2(CC1)CN(C(=O)Nc1cccc(C#N)c1)C2 | nt | nt | -15% | nt | nt | 3%
CN(C)/C=C(\C#N)C(=O)N/N=C(\CC(=O)C(F)(F)F)c1ccco1 | 1% | -4% | -19%[10 µM] | ? | -18% | 4.5µM*
COc1ccccc1/C=C\C(=O)OC[C@@H]1CCCN2CCCC[C@H]12 | nt | nt | -1% | nt | nt | 0%
S=C(Nc1ccc(Oc2ccccc2)cc1)NC1CCCCC1 | ? | 0% | -4%[0.365 µM] | ? | -4% | 2.2µM*
CCCC(=O)Nc1cc(OC)c(NC(=S)Nc2ccc(CC)cc2)cc1OC | nt | -4% | nt | nt | -3% | nt
O=C(NC(=S)N1CCCCC1CO)c1cccs1 (stereo unspecified) | nt | -2% | nt | ? | 8% | nt
Cc1cc(C)c2c(=O)cc(C(F)(F)F)oc2n1 | -2% | 7% | 0% | -2% | 1% | 12%
CC1=NC(=O)C(N=Nc2ccccc2)N1c1ccccc1 (stereo unspecified) | 10% | 6% | ? | 0% | 8% | -8%
Cc1cc(C)nc(NC(=NCCc2c[nH]c3ccccc23)NC(=O)C(C)(C)C)n1 | 1% | -1% | ? | 1% | -4% | 7.1µM*
SMILES | Mito fusion yeast | uPA surface inh | VP16 counter | BCR signal inh | a7 integrin act | RORgamma inh
CC(C)(C)c1cc(OC(=O)C2CCCC2)ccc1O | -4% | 3% | 11µM* | ? | -44% | ?
O=C(Sc1cccc2cccnc12)c1ccccc1Br | -19% | nt | 2µM* | ? | nt | 0.79µM*
CC1CCCN(C(=O)CSc2cnc3ccccc3n2)C1 (stereo unspecified) | 3% | nt | -1% | ? | -22% | -1%
Cc1ccc(S(=O)(=O)C(CNS(=O)(=O)c2ccc(F)c(C)c2)c2cccs2)cc1 (stereo unspecified) | nt | nt | nt | 6% | nt | nt
COc1ccccc1C(=O)NCCC(=O)Nc1nc2ccccc2[nH]1 | 1% | 5% | nt | ? | -19% | nt
Nc1nc(CSc2nc3ccccc3s2)nc(N2CCCCC2)n1 | -9% | -4% | 13µM* | 2% | -1% | 6.3µM*
CN1CCN(CCC(=O)N/N=C/c2cc([N+](=O)[O-])ccc2O)CC1 | 0% | -6% | ? | 5% | 12% | ?
C=CCNC(=O)c1ccc2c3n(nc2c1)-c1ccccc1CO3 | -38% | 1.4µM* | ? | ? | 3% | ?
CCCc1cc(NCc2ccccn2)n2nc(C)c(-c3ccccc3)c2n1 | -28% | -4% | 0.56µM* | -10% | -54% | 0.089µM*
Cn1c(SCC(=O)N/N=C/C=C\c2ccco2)nc2ccccc21 | -3% | -2% | ? | 1% | -31% | 0.4µM*
CN1/C(=C\C(=O)Nc2ccc(Cl)cc2)C(C)(C)c2ccccc21 | -13% | 1% | ? | ? | 19% | ?
O=C(NC(=S)NC1CCSC1=O)c1cccs1 (stereo unspecified) | 0% | -1% | ? | ? | -31% | -30%
C[C@H](NC(=O)c1nc[nH]c1C(=O)N[C@H](C)c1ccccc1)C(=O)OCc1ccccc1 | -18% | 3% | 3% | ? | 10% | -5%
Cc1ccc(CNC(=O)c2ccc3nc4[nH]c5ccccc5c4nc3c2)cc1 | 5% | nt | 7.1µM* | 5% | nt | ?
O=c1cc(N2CCNCC2)oc2c(-c3ccccc3)cccc12 | nt | nt | -14% | nt | nt | -6%
NC(=O)c1ccccc1NC(=S)NC(=O)c1ccc(Br)o1 | -1% | 1% | 17% | ? | 20% | -28%
Oc1cc2ccccc2cc1-c1n[nH]c(=S)n1Cc1ccco1 | 2% | 9% | -4% | 8% | ? | 13µM*
